Source: PubChem
Most compounds without a hit are left out; they make up all but 3.2% or so of the library.
DYRK1A inh: blocks rat Dyrk1A kinase activity. Q63470. ADP-Glo luminescence, NFATc1 peptide. inhibition, % at 12.5 µM. 0.43% of 310,000 active; in the data active means inhibition above about 50%
esBAF inh: SWI/SNF esBAF complex inhibition. mouse ES cells, Bmi1-luciferase knock-in reporter, 24 h; 100% = twice the neutral-well signal. reporter increase, % at 12.5 µM. 2% of 350,000 active; in the data active means activation above about 40%;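 further: a rise in the Bmi1 reporter signal indicates esBAF inhibition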
dFosB activator: mouse delta FosB homodimer activation | P13346 | purified delta FosB, TAMRA-CDK5 oligo fluorescence polarization; percent of positive-control signal above neutral wells | activation, % at 25 µM | 0.99% of 340,000 active | AID 493131;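 active means mean activation above about 17%, with every replicate also reaching it, limit read from the data, passing the limit was not always enough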
Target sequence (P13346 whole entry, looked up): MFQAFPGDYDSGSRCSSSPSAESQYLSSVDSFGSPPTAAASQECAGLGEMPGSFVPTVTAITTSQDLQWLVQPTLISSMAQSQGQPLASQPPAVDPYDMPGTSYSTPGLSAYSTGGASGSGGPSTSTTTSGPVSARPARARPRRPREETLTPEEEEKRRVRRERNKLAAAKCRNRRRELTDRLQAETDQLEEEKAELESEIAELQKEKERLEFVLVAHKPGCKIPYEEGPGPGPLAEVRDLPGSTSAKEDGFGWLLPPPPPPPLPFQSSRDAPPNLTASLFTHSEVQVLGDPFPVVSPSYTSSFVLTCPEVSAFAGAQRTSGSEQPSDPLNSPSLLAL
Rtt109 Vps75: C. albicans Rtt109 histone acetyltransferase inhibition | Q5AAJ8 | purified Rtt109/Vps75, ThioGlo CoA-SH fluorescence, 4 h | inhibition, % at 34.9 µM | 0.16% of 330,000 active;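 active means inhibition of at least 50% in every replicate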
CDK5 p35 inh: inhibitors of human CDK5/p35 kinase. Recombinant CDK5/p35, ADP-Glo luminescence, 60 min. 0.01% of 330,000 active. AID 488839. inhibition, % at 10 µM;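 active means highest replicate inhibition of at least 50% and at least 75% of replicates reaching 50%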
SMARCA2 activ: activators of SMARCA2 function; 1% of 370,000 active; MG213 cells, MMTV-luciferase reporter, dexamethasone, overnight; activation, % at 9.1 µM; in the data active means activation above about 7.8%
Of the large screens only hits and unclear results are named; the others gave an inactive call; ! = a repeat was not active.

COc1ccc(CCNC(=O)C2CC(c3ccccc3[N+](=O)[O-])=NO2)cc1 (stereo unspecified)	esBAF inh 45.4
CO[C@@H]1CN(C)C(=O)c2cc(NC(=O)C3CC3)ccc2OC[C@H](C)N(C(=O)C2CCOCC2)C[C@@H]1C	none (no result: DYRK1A inh, dFosB activator, Rtt109 Vps75, CDK5 p35 inh, SMARCA2 activ)
O=C(NC1CCCC1)C(c1ccc(F)cc1)N(C(=O)c1csnn1)c1ccccc1 (stereo unspecified)	Rtt109 Vps75 52.1
CO[C@@H]1CN(C)C(=O)c2ccc(NC(=O)C3CC3)cc2OC[C@@H](C)N(C(=O)c2cccnc2)C[C@@H]1C	none (no result: DYRK1A inh, dFosB activator, Rtt109 Vps75, CDK5 p35 inh, SMARCA2 activ)
Cc1cc(N2CCN(C)CC2)nc2ccc(NC(=S)NCCN3CCc4ccccc4C3)cc12	dFosB activator 34.7, Rtt109 Vps75 inconclusive, SMARCA2 activ 7.9
CC1CC1C(=O)Nc1nc(-c2ccccn2)cs1 (stereo unspecified)	esBAF inh 51.0
Cc1ccc(S(=O)(=O)N(C)C[C@@H]2OCCCC[C@@H](C)Oc3ccc(NC(=O)c4ccncc4)cc3C(=O)N([C@@H](C)CO)C[C@@H]2C)cc1	none (no result: DYRK1A inh, dFosB activator, Rtt109 Vps75, CDK5 p35 inh, SMARCA2 activ)
C[C@@H]1CN([C@@H](C)CO)C(=O)c2cc(NC(=O)CCC(F)(F)F)ccc2O[C@@H](C)CCCCO[C@H]1CN(C)S(=O)(=O)c1ccc(Cl)cc1	none (no result: DYRK1A inh, dFosB activator, Rtt109 Vps75, CDK5 p35 inh, SMARCA2 activ)
Cc1c(Cl)ccc2sc(NC(=O)C3CC3)nc12	esBAF inh 53
CCCc1cc(C(=O)Nc2cccc(Cl)c2)no1	esBAF inh 53.8
COc1ccc(OC)c(/C=N/N(C)c2ccccc2)c1	esBAF inh 73.4
O=C(Nc1ccccc1)c1cc(C2CCCN(C(=O)CCc3ccccc3)C2)on1 (stereo unspecified)	esBAF inh 64.3 (no result: DYRK1A inh, dFosB activator, Rtt109 Vps75, CDK5 p35 inh)
COc1ccc(/C=N/NC(=O)c2ccoc2C)cc1COc1c(C)cccc1C	esBAF inh 50
Cc1noc(/C=C/c2ccccn2)c1[N+](=O)[O-]	esBAF inh 48 (no result: DYRK1A inh)
O=S(=O)(Nc1cccc(-c2ccc(N3CCCCCC3)nn2)c1)c1ccccc1F	none (no result: esBAF inh)
C(=C\c1nccc2c1[nH]c1ccccc12)/c1ccccc1	dFosB activator 42.1 (no result: Rtt109 Vps75)
Cc1ccc2c(COC(=O)c3ccccc3Br)cc(=O)oc2c1	esBAF inh 53.7
COc1ccc(-c2nc(-c3cccc(C)c3)no2)cc1OC	esBAF inh 46 (no result: SMARCA2 activ)
Oc1ccc(NC(=S)Nc2ccc(F)cc2)cc1	none (no result: DYRK1A inh)
Cc1ccc(-c2nnc(Oc3cccc(C)c3)c3ccccc23)cc1	esBAF inh 52.9
C[C@@H]1CN([C@H](C)CO)C(=O)c2cc(-c3ccc(F)cc3)cnc2O[C@@H]1CN(C)C(=O)c1ccc(F)cc1	none (no result: DYRK1A inh, dFosB activator, Rtt109 Vps75, CDK5 p35 inh, SMARCA2 activ)
COc1ccc(-c2nnc(SCc3ccccc3F)o2)cc1OC	esBAF inh 66
Cc1ccc2c(c1)N(CC(=O)NCCCc1ccccc1)C(=O)c1cccnc1O2	none
O=C1C(=Cc2cccs2)C(=O)c2ccccc21	none (no result: esBAF inh)
C[C@H](CO)N1C[C@H](C)[C@@H](CN(C)C(=O)Nc2ccc3c(c2)OCO3)OCCCC[C@H](C)Oc2ccc(NS(=O)(=O)c3cccs3)cc2C1=O	none (no result: DYRK1A inh, dFosB activator, Rtt109 Vps75, CDK5 p35 inh, SMARCA2 activ)
Cc1ccc(NC(=O)/C=C/c2ccc(Cl)cc2)nc1	esBAF inh inconclusive
O=C(NC1CCCCC1)c1cc(-c2ccc(O)cc2)on1	esBAF inh 42
O=C(NC1CCCC1)c1n[nH]c2ccccc12	esBAF inh 53
O=C(Nc1ccc(N2CCOCC2)cc1)c1cc2ccccc2o1	esBAF inh 46
Cc1ccc(C(=O)c2coc3ccc(O)c(Cl)c23)cc1	esBAF inh 67.6
Cc1occc1C(=O)N/N=C/C=C/c1ccc(N(C)C)cc1	esBAF inh 61
O=C(Nc1ccc(Cl)cc1)c1ccc2nsnc2c1	esBAF inh 109.4
Cc1ccc(S(=O)(=O)N[C@H]2CC[C@H](CC(=O)N3CCN(c4ccccc4)CC3)O[C@@H]2CO)cc1	none (no result: DYRK1A inh, dFosB activator, Rtt109 Vps75, CDK5 p35 inh, SMARCA2 activ)
Cc1nc(NC(=O)c2cccc(-c3cc4ccccc4oc3=O)c2)ccc1Br	dFosB activator 168 (no result: esBAF inh)
CC(C)C#Cc1cnc2c(c1)C(=O)N([C@@H](C)CO)C[C@H](C)[C@H](CN(C)C(=O)Nc1cccc(F)c1)O2	none (no result: DYRK1A inh, dFosB activator, Rtt109 Vps75, CDK5 p35 inh, SMARCA2 activ)
COc1ccc(NC(=O)c2ccc3snnc3c2)cc1	esBAF inh 56 (no result: DYRK1A inh)
CCOC(=O)C1=C(C)NC(=S)N(C(C)=O)C1c1ccc(Cl)cc1 (stereo unspecified)	Rtt109 Vps75 62.6 (no result: DYRK1A inh)
Cc1ccc2oc(C(=O)N(C)Cc3ccon3)c(C)c2c1	esBAF inh 52
